Measured values published in PubChem BioAssay.
Unmarked numbers belong to inactive results. Active and inactive are the calls of the source.

Experiment: PSAC antagonists in infected red cells, primary screen, cell-based, P. falciparum Indochina, OD700, 2 h (AID 1155);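 further: lysis reports solute entry through the parasite surface anion channel PSAC; channel blockers reduce lysis of infected cells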
Conditions: P. falciparum Indochina infected erythrocytes, osmotic lysis OD700; higher = more signal, called active from +8 up or from −8 down

Compound | z-score
COCCOC(=O)N1C(=O)[C@@]2(c3ccccc31)[C@H](c1ccc(OCCO)cc1)N1[C@H](c3ccccc3)[C@H](c3ccccc3)OC(=O)[C@H]1[C@@H]2C(=O)N1CCCCCCC1 | 7.62
CCCCCN1CC=CC23O[C@@H]4/C=C\CCC(C)OC(=O)C4[C@H]2C(=O)N(CCCCCCO)[C@@H]3C1=O (stereo not given in full) | 0.971
COCCOC(=O)N1C(=O)[C@@]2(c3ccccc31)[C@H](c1ccccc1OCCO)N1[C@H](c3ccccc3)[C@H](c3ccccc3)OC(=O)[C@H]1[C@@H]2C(=O)N1CCCCCCC1 | 0.612
C=C[C@@H](OC)[C@H](OC(=O)Nc1ccc(SC)cc1)c1ccc(OCCO)cc1 | 16.4 (active)
COC(=O)[C@@]1(Cc2ccc(F)cc2)[C@H]2c3cc(C(=O)N(C)C)n(Cc4c(CO)[nH]cc(C)c4=O)c3C[C@H]2CN1C(=O)c1ccccc1 | 0.19
Cc1ccccc1C(O)C1C=CC2C(=O)N(c3ccccc3)C(=O)C2N1Nc1ccc([N+](=O)[O-])cc1 (stereo not given) | 11.2 (active)
COc1cc(NN2C(C(O)c3cc(OC)c(OC)c(OC)c3)C=CC3C(=O)N(c4ccccc4)C(=O)C32)cc(OC)c1OC (stereo not given) | -0.577
C=CCC(OC(C)=O)[C@@H]1[C@@H](N(Cc2cccc3ccccc23)C(=O)c2cccc3ccccc23)c2cc(OCCCO)ccc2N1C(=O)c1ccc2ccccc2c1 (stereo not given in full) | -0.128
COC(=O)[C@@]1(Cc2ccccc2)[C@H]2c3cc(C(=O)N4CCCC4)n(CCSCCO)c3C[C@H]2CN1C(=O)c1ccccc1 | 0.636
Cc1cccc([C@H]2C[C@H]3C(I)=C[C@@H]2C(=O)[C@]32CO2)c1 | 0.0962
O=C1C2C=CC(C(O)C=Cc3ccc([N+](=O)[O-])cc3)N(Nc3ccccc3)C2C(=O)N1c1ccccc1 (stereo not given) | 2.2
CC(=O)NCCCC[C@@H]1NC(=O)[C@H]2C[C@@H](C(=O)NCCCCCNC(=O)CS)[C@@H](c3cccc(OCCO)c3)N2C1=O | 0.461
C=C[C@H](C)[C@H](OC(=O)Nc1ccc(OC)cc1)c1ccc(OCCO)cc1 | 1.76
CCOC(=O)C[C@H]1[C@H](OC(=O)c2ccc(C(=O)c3ccccc3)cc2)[C@@H](NC(=O)CC(C)C)c2cc(OCCCO)ccc2N1C(=O)Cc1ccc(OC)cc1 | 0.351
Cc1ccccc1C(O)C1C=CC2C(=O)NC(=O)C2N1Nc1ccc(Cl)cc1Cl (stereo not given) | 1.35
COc1cc2c(cc1O)C(c1ccc(CN3CCCC3)cc1)N(C)CC2 (stereo not given) | -0.0719
COc1ccc([Si](C)(C)[C@@H]2[C@@H](CCn3cc([C@H](O)c4ccccc4)nn3)O[C@]3(C(=O)N(Cc4cccc(N5C(=O)c6cccc7cccc5c67)c4)c4ccccc43)[C@H]2C)cc1 | 0.662
CC(C)(C)OC(=O)CC[C@]1(C(=O)N2CCCCC2)COC(c2ccc(OCCCO)cc2)=N1 | 5.22

Compound | z-score
COCCOC(=O)N1C(=O)[C@@]2(c3cc(C#CC4=CCCCC4)ccc31)[C@H](c1ccc(O)cc1)N1[C@H](c3ccccc3)[C@H](c3ccccc3)OC(=O)[C@H]1[C@@H]2C(=O)NC[C@H](O)c1ccccc1 | 0.44
CN(C)CCCCCCNC(=O)[C@@H]1C[C@@H]2C(=O)N[C@@H](CCCCN)C(=O)N2[C@@H]1c1ccc(O)cc1 | -0.111
Cc1ccc(N2C(=O)c3ccccc3[C@](C)(C(=O)NCc3ccccc3)[C@@H]2c2ccc(CO)cc2)nc1 | 0.161
C=C[C@@H](C)[C@@H](OC(=O)Nc1ccc(SC)cc1)c1ccc(OCCO)cc1 | 20.2 (active)
C=C(/C(=C/C[C@@H](OC(=O)c1ccncc1)c1cccc(OCCO)c1)c1cnc2ccccc2c1)C(C)C | 1.86
O=c1cccc(-c2ccco2)o1 | 0.0564
O=C1C2C=CC(C(O)c3cc(C(F)(F)F)cc(C(F)(F)F)c3)N(Nc3ccccc3F)C2C(=O)N1c1ccccc1 (stereo not given) | 1.93
O=C(N1CCOCC1)[C@@]1(CCS(=O)(=O)c2ccccc2)N=C(c2ccc(OCCCO)cc2)O[C@H]1c1ccccc1 | 27.8 (active)
COCCCNC(=O)[C@@]1(Sc2ccc(C)cc2)CC(=O)N(C(C)C)[C@@H]1c1ccc(CO)cc1I | -0.602
C=C(C)[C@@H]1CC=C(C(O)C2C=CC3C(=O)N(c4ccccc4)C(=O)C3N2Nc2ccc(C#N)cc2)CC1 (stereo not given in full) | 3.26
C=C(COC)/C(=C/C[C@@H](OC(=O)c1ccncc1)c1ccccc1OCCO)c1cc(C(=O)OC)ccc1OC | 6
CC(C)C[C@@H]1NC(=O)[C@@H]2C[C@H](C(=O)NCCCCCC[N+](C)(C)C)[C@H](c3cccc(OCCO)c3)N2C1=O | 1.35
O=C1C2C=CC(C(O)c3ccco3)N(Nc3ccccc3)C2C(=O)N1c1ccccc1 (stereo not given) | -0.0044
CCOC(=O)C[C@H]1[C@H](OC(=O)c2ccc(-c3ccccc3)cc2)[C@@H](NC(=O)Cc2ccc(OC)cc2)c2cc(OCCCO)ccc2N1C(=O)Cc1ccc(OC)cc1 | 0.4
CCOC(=O)C1=CC[C@@H](c2ccccc2)N(S(=O)(=O)c2ccc(C)cc2)[C@H]1c1cccc(OC)c1 | 0.779
CN1C=C(C(=O)OCCS(C)(=O)=O)C(C(=O)OCCS(C)(=O)=O)=CC(c2ccc(CO)cc2)=CC1c1cccs1 (stereo not given) | 1.64
COC(=O)C(CC#Cc1ccc2c(c1)[C@]1(C(=O)N2)[C@H](c2ccc(OCCO)cc2)N2[C@H](c3ccccc3)[C@H](c3ccccc3)OC(=O)[C@H]2[C@@H]1C(=O)N1CCN(c2ncccn2)CC1)C(=O)OC | 1.62
